In publication PMC13494018:
Unmarked numbers belong to inactive results. How the calls were made is not given here.

Molecular target: CD276, Q5ZPR3
Sequence (Q5ZPR3 whole entry): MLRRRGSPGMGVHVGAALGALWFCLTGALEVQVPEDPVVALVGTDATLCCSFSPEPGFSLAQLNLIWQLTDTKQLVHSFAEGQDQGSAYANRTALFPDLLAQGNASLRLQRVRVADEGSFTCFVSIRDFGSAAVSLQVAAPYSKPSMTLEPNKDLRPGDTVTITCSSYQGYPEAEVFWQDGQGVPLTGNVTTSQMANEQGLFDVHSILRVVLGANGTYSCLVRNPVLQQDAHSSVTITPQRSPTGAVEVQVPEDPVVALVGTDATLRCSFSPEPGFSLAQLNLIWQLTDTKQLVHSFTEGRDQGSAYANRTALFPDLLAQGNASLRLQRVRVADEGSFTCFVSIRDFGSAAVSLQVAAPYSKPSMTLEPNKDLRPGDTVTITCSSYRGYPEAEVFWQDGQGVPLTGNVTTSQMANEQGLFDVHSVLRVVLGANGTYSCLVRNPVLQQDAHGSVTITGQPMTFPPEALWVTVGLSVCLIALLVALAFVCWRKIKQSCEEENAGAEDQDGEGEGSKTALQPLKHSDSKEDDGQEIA

Binder	binding in a display sort
design_619_5728adc2-0aea-404f-92dd-a4575c53f550_189_dldesign_0_cycle1_af2pred (protein) DPATVRGLAAMAALALQAGVTGGPEVGAANLRNVAKLAAARGTPEAAEIAKKAEEAAKEADNPEKVKEYQAYFEEIAKA	not found
design_618_d4ffd631-0ea2-432e-ba0f-bd3d6297b2a0_1622_dldesign_0_cycle1_af2pred (protein) SKEEREKIYKEALKNLEKMGTLLLDLAAQGSAADVAAAKAAIEEAKKLIEEAKKANPEEAKKLAKEAHDILSKALAAVSKSVIA	not found
design_618_d4ffd631-0ea2-432e-ba0f-bd3d6297b2a0_800_dldesign_0_cycle1_af2pred (protein) MSEAAKEVAELAEYVSKQAKEAGNEEAAKLAKEGAELAKEGAKDPSTAGEKIAEALKLYIQASQQLVAYQQA	not found
design_618_d4ffd631-0ea2-432e-ba0f-bd3d6297b2a0_2243_dldesign_0_cycle1_af2pred (protein) AAAAATALAKATAEALVRSAERGNAETARKLAEVAKGLAEGEAAAGDEEAAKAAAEAAKKIEAIAKEKAA	not found
design_618_d4ffd631-0ea2-432e-ba0f-bd3d6297b2a0_1624_dldesign_0_cycle1_af2pred (protein) MKAEVEALREQVSKAVNAATKAGSAAALKDGLASSQKLSEVMEEVGELVKKGNEATKKGEYEEALKYYQKAIEIATDAKAYFEKVAAA	not found
design_618_d4ffd631-0ea2-432e-ba0f-bd3d6297b2a0_1130_dldesign_0_cycle1_af2pred (protein) AEAVAKAALTSAKNLAEMAIRLAESGEKLEEAKKALEVAKAMAEQAEKLNPKYGKEAKAAVEKAEKKLKEAE	not found
design_618_d4ffd631-0ea2-432e-ba0f-bd3d6297b2a0_472_dldesign_0_cycle1_af2pred (protein) MNEAQRIAAARGAARVAAAAAEKDPALGKAILAGAAATFADSPAALKALAATAREEAEKASPEAGAALKAAAAEVEAAAA	not found
design_618_d4ffd631-0ea2-432e-ba0f-bd3d6297b2a0_442_dldesign_0_cycle1_af2pred (protein) AAATRATADAALAELERVGEVAVTVAKSALEAGFSKETALKIGTSLVENVVTGATAAVADDPAAQARIRAAGERIKEEIRKAL	not found
design_619_5728adc2-0aea-404f-92dd-a4575c53f550_149_dldesign_0_cycle1_af2pred (protein) SPAQEAARAEADRAAEAIAAFAKQIAAAASPELAKEVLAAAEKAAAALAAAKELPAEEARAATDAVWAAANRAAAAAMRQVLAQTT	not found
design_618_d4ffd631-0ea2-432e-ba0f-bd3d6297b2a0_2266_dldesign_0_cycle1_af2pred (protein) SADVELGKEKGKELAEKIKEAAKKGLKAGDPEAAGKEMNKIVQEAIKFAATLSPEAASVLLSIVIETAKEESAKLKAA	not found
design_618_d4ffd631-0ea2-432e-ba0f-bd3d6297b2a0_1274_dldesign_0_cycle1_af2pred (protein) MSPEEAKAQAEELAKQAKENKAKALATVADPAKAGEHIVQIAKNAAALQRIAAEVPEVAAYAKAKAREASKYLAEASTAAAAA	not found
design_618_d4ffd631-0ea2-432e-ba0f-bd3d6297b2a0_2461_dldesign_0_cycle1_af2pred (protein) STAFFQEATKLIEEAGEVANRVPEVAPLANKAITAASKAMLAAAQGNEAAAKAYFDEAKKLLEEAKKKAKELLE	not found
design_618_d4ffd631-0ea2-432e-ba0f-bd3d6297b2a0_1447_dldesign_0_cycle1_af2pred (protein) MQGHIDRLNRGAEAALAAAESGEITEEQARIIRNGAMIAYDAAEAYEKTTRAAELLQTTPEGREEGGKILRELAEKMLARAKELL	not found
design_618_d4ffd631-0ea2-432e-ba0f-bd3d6297b2a0_848_dldesign_0_cycle1_af2pred (protein) MERAISLGKAAAVAGIAGSTAALKNIVKTIAKLSPEEAKKAAEVAAKEIIKAPNAKEMLKAAADAAKEVGTESGKAAAEVFEKAAKKA	not found
design_618_d4ffd631-0ea2-432e-ba0f-bd3d6297b2a0_1565_dldesign_0_cycle1_af2pred (protein) MEEELKKIEEVKELGKKIGEELAKKILEYAKENASLPIEEILRKMVEMTREAVEKIYKLIPSELAEIGARIVWGAGSQAMIQGVRLIG	not found
design_618_d4ffd631-0ea2-432e-ba0f-bd3d6297b2a0_1320_dldesign_0_cycle1_af2pred (protein) AAAEAAAAAVRAATAAGVARVEALAAAAGDAEVAALARAEAARIREVGAVLEEIARATGPFGGEVGLKSVATVTANAEARIAEAA	not found
design_618_d4ffd631-0ea2-432e-ba0f-bd3d6297b2a0_2309_dldesign_0_cycle1_af2pred (protein) AGLEIANKALQLAAEATAALKAAAKGTAAEVEALAKKYLDEAKKLKEQATTPQAKAAANIAISAVTTAKKAALAAVA	not found
design_618_d4ffd631-0ea2-432e-ba0f-bd3d6297b2a0_955_dldesign_0_cycle1_af2pred (protein) AAASEIMAKFAAGVAKNVAAVLKEDPEKGIEVGKKLAEIILAADPQAGAKLAQAFAEYVKKYAPLIPADKKAAAEAYFNALAEKGA	not found
design_619_5728adc2-0aea-404f-92dd-a4575c53f550_175_dldesign_0_cycle1_af2pred (protein) AAAQQQAIGNAAIRTADIAMATAKKLIKEDPAKGKEVAEQAVGILEGAAKAAPSTAATLLAEAKKVKEETEKAIKEA	not found

Binder	binding in a display sort
design_618_d4ffd631-0ea2-432e-ba0f-bd3d6297b2a0_931_dldesign_0_cycle1_af2pred (protein) AAAAEAALARAVAVLGRAFQQAVASPDLAEADALLDAGLAEALAITAADPEAAAAVRRLAAQMRAKVRELVS	not found
design_618_d4ffd631-0ea2-432e-ba0f-bd3d6297b2a0_2235_dldesign_0_cycle1_af2pred (protein) EEDEKILESAKKMKEVAKDLAEYAKTSTAEVAKIAANSAEALARILKETAKESKKKEEIEKLAKEAEEYAKEAKETAKKK	not found
design_618_d4ffd631-0ea2-432e-ba0f-bd3d6297b2a0_1745_dldesign_0_cycle1_af2pred (protein) SAARLAEQRARAAELRERAEEALKRAEQVEKKNPAAGAAVRALVRQALRQVELGLADPENAERYLDSARRNLEVAQGIIDATL	not found
design_618_d4ffd631-0ea2-432e-ba0f-bd3d6297b2a0_719_dldesign_0_cycle1_af2pred (protein) AAALAEVQEKALEAAKKASELAREARKAGDEEKAKKFEELMNTLMSAAGAAAQDLEAAKEKIDKAIKEIEELAKN	not found
design_618_d4ffd631-0ea2-432e-ba0f-bd3d6297b2a0_687_dldesign_0_cycle1_af2pred (protein) AAAQQLAVQSATAFARQAIAAAQAALELAKADPSAKEEIERLLNQARASLQNALLVGQSSPEAAAIAQEAQATVEKLAAETAKAAAA	not found
design_618_d4ffd631-0ea2-432e-ba0f-bd3d6297b2a0_1628_dldesign_0_cycle1_af2pred (protein) AAQAQADQITKAAAEAAIKSAKAMVDINLESARKLAEVAADLGKAAPATAAEIKAAAKAVIEEADKKEAEKA	not found
design_619_5728adc2-0aea-404f-92dd-a4575c53f550_74_dldesign_0_cycle1_af2pred (protein) DLDAVIATGMLALGKANAALAAARAGTATAAELEAAAAEAEAAAALAAALAAQSSTMAWLAAQLKKAAAELRAAAAKLKA	not found
design_619_5728adc2-0aea-404f-92dd-a4575c53f550_103_dldesign_0_cycle1_af2pred (protein) SEAERYAEAAKKLAQVAKDIAAAFPANPELKKEAEKAKKYAEKAEKLVKEGGSAEEVLKEYEKARAALARATKLAIAA	not found
design_618_d4ffd631-0ea2-432e-ba0f-bd3d6297b2a0_2000_dldesign_0_cycle1_af2pred (protein) RAAAVEAALAYARAVAETDASLEAARAAFERAKALLPEAPEAAGTLAGAALVAGSNPALGERLFAAGAARAA	not found
design_618_d4ffd631-0ea2-432e-ba0f-bd3d6297b2a0_2296_dldesign_0_cycle1_af2pred (protein) DKYATEAKKYAEEAEKLAKEAKKEAKKVGEAAKELAKQAEAAAKTAKIAAEGAEAATDPAARALALKVAEQAYKQAKKLLKEIKKL	not found
design_619_5728adc2-0aea-404f-92dd-a4575c53f550_130_dldesign_0_cycle1_af2pred (protein) DELFARLEELARALVEEAAKRSPELADIILESYEEGKKIAEELGFGPVTAIAIAAALALRRDPEAGALLRQVFVEVARAAIEAQ	not found
design_618_d4ffd631-0ea2-432e-ba0f-bd3d6297b2a0_2173_dldesign_0_cycle1_af2pred (protein) SSAKEKAKKLAEEAKKIADKAIAQAKALAADKGAANAVLLDAIKELSELAKKAYALDPAYADKINAYAQELVKQMAAIAG	not found
design_618_d4ffd631-0ea2-432e-ba0f-bd3d6297b2a0_941_dldesign_0_cycle1_af2pred (protein) SEEVKKALEEVEKLLDEAIKAAKAGDIGTAAVLLAKAAAIADKAHPEAGAVIRQGLAEAIAAAADPEKAAKVIEEAREKVKKILEA	not found
design_618_d4ffd631-0ea2-432e-ba0f-bd3d6297b2a0_729_dldesign_0_cycle1_af2pred (protein) AKEEVVEQAKQVAEAALALAKQVSPEWEKKAKEALELVEKAKEGNLEEAQKVAGEVMRIAAEVLAAYTAKQA	not found
design_618_d4ffd631-0ea2-432e-ba0f-bd3d6297b2a0_2465_dldesign_0_cycle1_af2pred (protein) AAAAQAAAILAAAQQGINDTTALLEKYKDVATPETVALFNKALAYFSKAAALALRGTQPAEAAAALAKGQEEAKKGEELLKKEVE	not found
design_618_d4ffd631-0ea2-432e-ba0f-bd3d6297b2a0_776_dldesign_0_cycle1_af2pred (protein) GAEEELKKAEEMGEIAESIAKQAAKASGSKEAKELLKKAKELVKKAKENAKDKEKIKELLKELSRLAGQAAKQLIAALK	not found
design_618_d4ffd631-0ea2-432e-ba0f-bd3d6297b2a0_2021_dldesign_0_cycle1_af2pred (protein) AALAAQGRAIARTMRIAVLNAATAAEAAAIADTFGTTLLNLADLASPEEQRAIVEATRAEAEEVAAENPEAGAAVAATAERLRAHVEA	not found
design_619_5728adc2-0aea-404f-92dd-a4575c53f550_132_dldesign_0_cycle1_af2pred (protein) AEAAAALAAAMRAATDAAVAEAATGTGEGIAKALHVANLARAAAEANPETAAEHRAYAERALAAAKAAQAAAIAAA	not found
design_618_d4ffd631-0ea2-432e-ba0f-bd3d6297b2a0_1177_dldesign_0_cycle1_af2pred (protein) AQATLASAQALTNAAETALKTSPEYAPLALQLAQQGIELAKQAAKEGAKEDPATAKEAKEVQKKAEEVAKQAQKILA	not found
